The values that follow come from PubChem BioAssay (Tox21).

Structures are written as SMILES. Results filed as inconclusive are left out. A number with no mark means an inactive call. The source made the active and inactive calls. Calls follow the shape of the full dose curve.
% is scaled to controls: 0 for no effect and ±100 for the full control effect.

Sequence of Acetylcholinesterase (Homo sapiens) (P22303 whole entry, looked up): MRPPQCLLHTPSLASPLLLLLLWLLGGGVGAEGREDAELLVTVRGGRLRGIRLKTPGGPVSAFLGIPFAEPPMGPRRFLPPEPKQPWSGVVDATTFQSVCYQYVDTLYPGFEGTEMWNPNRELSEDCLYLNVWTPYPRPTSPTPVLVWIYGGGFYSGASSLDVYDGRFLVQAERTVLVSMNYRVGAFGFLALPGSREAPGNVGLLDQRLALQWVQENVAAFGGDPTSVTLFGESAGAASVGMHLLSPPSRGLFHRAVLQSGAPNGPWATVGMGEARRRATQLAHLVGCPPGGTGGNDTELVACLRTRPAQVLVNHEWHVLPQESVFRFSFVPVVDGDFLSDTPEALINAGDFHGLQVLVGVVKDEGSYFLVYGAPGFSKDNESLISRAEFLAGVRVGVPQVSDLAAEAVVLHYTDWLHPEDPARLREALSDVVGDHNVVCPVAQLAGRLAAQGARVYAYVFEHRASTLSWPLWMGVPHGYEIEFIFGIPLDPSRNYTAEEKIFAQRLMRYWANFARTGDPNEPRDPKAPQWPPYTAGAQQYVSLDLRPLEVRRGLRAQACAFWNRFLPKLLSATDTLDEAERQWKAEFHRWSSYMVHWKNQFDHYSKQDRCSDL

This assay addresses Acetylcholinesterase (Homo sapiens) (UniProt P22303). As to the kind of experiment: Acetylcholinesterase (AChE) small molecule antagonists: colormetric cell-based qHTS assay (AID 1347395). Also: nearly all actives have a fitted effect of over 30% in size. The settings on record: SH-SY5Y cells AChE activity, colorimetric (Ellman); series mostly up to 115 µM; activity, negative = inhibition: at the top concentration. The procedure, abridged: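 AChE inhibition read colorimetrically via DTNB–thiocholine in SH-SY5Y cells. Compound 30 min, substrate 90 min, both 37 C.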
A general note: Quantitative high-throughput screening tests each substance at several concentrations.
Consider `NCCCC[C@H](N[C@@H](CCc1ccccc1)C(=O)O)C(=O)N1CCC[C@H]1C(=O)O`, for which the “activity, negative = inhibition” value is 3.94% [at 52.9 µM]. Consider `CCCCC(CC)COC(=O)c1ccc(O)cc1` (centres undefined), for which the Potency entry was “inactive”.

As for `C=Cc1ccncc1`, the “activity, negative = inhibition” value was -0.436%.

`Fc1ccccc1[C@@H](F)COC1CCC(Nc2ncnc3[nH]ncc23)CC1` (some centres undefined): the “activity, negative = inhibition” value is -3.81%. On to `C=Cc1ccccc1`, for which the “activity, negative = inhibition” value was -0.904%. Turning to `CC(=O)OCCC(C)C`, the Potency result is “inactive”. In the case of `C=C(C)C(=O)OCCOP(=O)(O)O`, the “activity, negative = inhibition” value is 0.21%. The same measure, in the same setting: then `Cc1ccccc1N=C(N)Nc1ccccc1C`, with 1.43%; and `CCCCC(C)C(=O)O` (centres undefined), with 0.852%; and `CC(C)(C)CCCCCCOC(=O)c1ccccc1C(=O)OCCCCCCC(C)(C)C`, with -7.42%. `CCCCC[Si](OCC)(OCC)OCC`: the “activity, negative = inhibition” value is -3.41%. Same read-out and setting: then `CC(C)=CCC/C(C)=C/CC/C(C)=C/C(=O)OCC(=O)[C@@]1(O)CC[C@H]2[C@@H]3CCC4=CC(=O)C=C[C@]4(C)[C@H]3[C@@H](O)C[C@@]21C`, with -1.06% [at 52.9 µM]; and `CCCc1c(OCCCOc2ccc(OCC(=O)O)cc2)ccc(C(C)=O)c1O`, with -1.54%; and `Nc1cccc(S(=O)(=O)c2cccc(N)c2)c1`, with 0.21%. Regarding `ClC(c1ccccc1)(c1ccccc1)c1ccccc1`, the “activity, negative = inhibition” value is -0.153%. Turning to `NC(=S)NC(N)=S`, the “activity, negative = inhibition” value was 0.841%. Consider `O=[N+]([O-])c1c(Cl)cc(Cl)cc1Cl`, for which the “activity, negative = inhibition” value was 0.307%. `CC(C)OC(=O)COc1ccc(Cl)cc1Cl`: the Potency entry was “inactive”. For the compound `Oc1ccc2c(c1)-c1ccccc1C2`, the “activity, negative = inhibition” value is 0.852%.

Consider `O=C(/C=C/c1ccccc1)OCc1ccccc1`, for which the Potency result was “inactive”. With `CCC1(C)CC(=O)NC1=O` (centres undefined), the “activity, negative = inhibition” value is -2.29% [at 52.9 µM].

With `CC(C)=CC=O`, the “activity, negative = inhibition” value was -0.277%. As for `COc1ccc(C(Cl)=C(c2ccc(OC)cc2)c2ccc(OC)cc2)cc1`, the Potency entry is “inactive”. Regarding `CC(C)(N)CO`, the Potency result was “inactive”.
